Experimental findings from PubChem BioAssay (NCATS) are described below.

The nature of test [1]: qHTS profiling of the MIPE4 collection as inhibitors of Plasmodium falciparum (3D7) proliferation (AID 743344).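 Note: scaled between DMSO vehicle wells and 0.29 µM artemisinin as full inhibition.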 Particulars: P. falciparum 3D7 in erythrocytes, SYBR Green DNA fluorescence, 72 h; at 28.5 µM unless noted. In short, it runs like this: (§1)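 Parasite DNA was quantified by SYBR Green I fluorescence (ex 485, em 535 nm) after overnight lysis in saponin/Triton buffer at room temperature. Cultures at 0.3% parasitemia and 2.5% hematocrit were first exposed to compound for 72 h at 37 C; signals were normalised to artemisinin (0.29 uM) and vehicle wells.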
(Quantitative high-throughput screening tests each substance at several concentrations.)

The nature of test [2]: qHTS profiling of the MIPE4 collection as inhibitors of Plasmodium falciparum (DD2) proliferation (AID 743345). Conditions: P. falciparum Dd2 in erythrocytes, SYBR Green DNA, 72 h; at 28.5 µM unless noted. The method in brief:
as §1

Test [3] is described as follows: qHTS profiling of the MIPE4 collection as inhibitors of Plasmodium falciparum (DD2) proliferation (Rep 2) (AID 743346). Particulars: P. falciparum Dd2 in erythrocytes, SYBR Green DNA, 72 h; at 28.5 µM unless noted. The method in brief:
as §1

Test [4] can be described thus: qHTS profiling of the MIPE4 collection as inhibitors of Plasmodium falciparum (HB3) proliferation (AID 743347).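 Note: plate controls were DMSO vehicle wells for no effect and artemisinin wells for full effect.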 Conditions: P. falciparum HB3 in erythrocytes, SYBR Green DNA, 72 h; at 28.5 µM unless noted. In short, it runs like this: as §1
Test [5] in a line: High-throughput drug toxicity screening in the BPDCN cell line Gen2.2 (AID 1224824).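 Note: cells exposed to compounds for 48 h before reading.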 Conditions: Gen2.2 BPDCN cells; at 45.8 µM (top of the series) unless noted. In short, it runs like this: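 Gen2.2 cells (500/well) in phenol red-free RPMI with 10% FBS were exposed to compounds for 48 h at 37 °C, 5% CO2. Viability was read by CellTiter-Glo luminescence and normalized to DMSO (100%) and 9.2 uM bortezomib (0%).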

Test [6] is described as follows: High-throughput drug toxicity screening in the BPDCN cell line Cal-1 (AID 1224825). Particulars: Cal-1 BPDCN cell viability, qHTS; at 45.8 µM (top of the series) unless noted. The method in brief:
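CellTiter-Glo luminescence after 48 h compound exposure; percent activity scaled with DMSO as 100% and bortezomib (9.2 uM final) as 0%. Cal-1 cells seeded at 500/well in RPMI, 10% FBS, no phenol red.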

The nature of test [7]: qHTS assay for measurement of the activity of small molecule inhibitors on Zika virus induced Caspase-3 activity in human iPSC derived neural progenitor cells (hNPCs) (AID 1224857; active = well fitted curve in the direction sought with a large enough effect; an effect the other way counts as inactive or inconclusive; note: % of control where 0% means no effect; nearly all actives have a fitted effect of over 65% in size). In short, it runs like this:
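Caspase-3/7 induction by a 6-hour ZIKV infection was quantified with a luminescent Caspase-Glo 3/7 reagent incubated 30 minutes at room temperature. Compounds were preincubated with hNPCs for 1 hour; inhibition was calculated against uninfected and infected control wells.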

The nature of test [8]: qHTS assay for measurement of the activity of small molecule inhibitors on Zika virus induced Caspase-3 activity in human astrocytoma cells (AID 1224859; active = well fitted curve in the direction sought with a large enough effect; an effect the other way counts as inactive or inconclusive;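 note: plate controls were ZIKV-infected untreated cells for no effect and uninfected cells for full effect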). In short, it runs like this: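 In SNB-19 cells plated at 250 cells/well and grown 16-20 h, compounds were applied 1 h before ZIKV (2 FFU/cell). Six hours later caspase-3/7 luminescence was recorded.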
Test [9] can be described thus: qHTS profiling for inhibitors of Plasmodium falciparum (HB3) proliferation (AID 743324; active = well fitted curve in the direction sought with a large enough effect; an effect the other way counts as inactive or inconclusive;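 note: 100% = DMSO vehicle wells and 0% = artemisinin-treated control wells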). Conditions: Plasmodium falciparum HB3 blood-stage proliferation; at 28.7 µM (top of the series) unless noted. The method in brief:
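SYBR Green fluorescence (485 ex/535 em) of lysed cultures, incubated overnight at room temperature in the dark, quantifies parasite DNA. Infected erythrocytes at 0.3% parasitemia and 2.5% hematocrit were exposed 72 h; values normalized to DMSO and 0.29 uM artemisinin controls.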

Test [10] can be described thus: qHTS Screen of the MIPE 4.0 Collection Against Ewings Sarcoma (RDES) (AID 1259252; active = well fitted curve in the direction sought with a large enough effect; an effect the other way counts as inactive or inconclusive; note: nearly all actives have a fitted effect of over 35% in size; note: potency is the fitted concentration of half-maximal effect). In short, it runs like this: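 Viability screen: 48 h incubation at 37C, 95% humidity, 5% CO2 with serially titrated compound, followed by CellTiter-Glo readout.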

Records with an inconclusive call do not appear. Activity calls are given as the source filed them. Unless noted, the rule behind the calls is not given here.

As for `Nc1ccn([C@@H]2O[C@H](CO)[C@@H](O)[C@H]2O)c(=O)n1`, the parasite growth, % of DMSO control in test [1] was found to be 89.8%. Also, the parasite growth remaining, % of DMSO control (lower = more inhibition) in test [2] came to 97.8%. For the same compound, in test [3], the parasite growth, % of control (lower = inhibition) came to 117%. The growth, % of control in test [4] is 108%. In addition, the cell viability, % of control (lower = more cytotoxic) in test [5] is 86.2%. In addition, in test [6], the viability (% of control) was 11.3%. In addition, the Potency result in [7] and in test [8] was “inactive” in each case.

Take `O=C(O)C1=NC(C(=O)O)CC(C=CN2c3cc(O)c(OC4OC(CO)C(O)C(O)C4O)cc3CC2C(=O)O)=C1` (stereo not drawn): the parasite growth, % of DMSO control in test [1] was 93%. The parasite growth remaining, % of DMSO control (lower = more inhibition) in [2] amounted to 104%. In addition, the parasite growth, % of control (lower = inhibition) in test [3] is 76.3%. Besides, the growth, % of control in test [4] was 92%. Further, the cell viability, % of control (lower = more cytotoxic) in test [5] turned out to be 267%. In addition, in test [6], the viability (% of control) stood at 136%. The Potency result in [7] and in test [8] was “inactive” in each case.

In [1], `O=C1CCCC(=O)C1C(=O)c1ccc(C(F)(F)F)cc1[N+](=O)[O-]` had a parasite growth, % of DMSO control of 90.1%. Further, the parasite growth remaining, % of DMSO control (lower = more inhibition) in [2] amounted to 103%. Moreover, the parasite growth, % of control (lower = inhibition) in [3] amounted to 114%. In addition, the growth, % of control in test [4] amounted to 93.4%. Further, the cell viability, % of control (lower = more cytotoxic) in [5] is 124%. In addition, the viability (% of control) in [6] was 101%. In addition, the Potency entry in [7] and in test [8] was “inactive” in each case.

In the case of `Cc1ccc(C(=O)N(CCCN)[C@@H](c2nc3cc(Cl)ccc3c(=O)n2Cc2ccccc2)C(C)C)cc1`, in test [9], the remaining proliferation (% of control), lower = more inhibition was 0.0585%. The same compound displayed a parasite growth, % of DMSO control in [1] of 4.61%. For the same compound, the parasite growth remaining, % of DMSO control (lower = more inhibition) in test [2] is 7.03%. Also, in [3], the parasite growth, % of control (lower = inhibition) is 13.3%. In test [4], the growth, % of control was found to be 6.88%. The cell viability, % of control (lower = more cytotoxic) in test [5] came to 4.1%. Also, the viability (% of control) in test [6] stood at 3.23%. The Potency entry in test [7] and in test [8] was “inactive” each time.

In the case of `CCCC1OC2C[C@@H]3[C@H]4CCC5=CC(=O)C=C[C@]5(C)[C@H]4C(O)C[C@]3(C)[C@]2(C(=O)CO)O1` (stereo partly drawn), the parasite growth, % of control (lower = inhibition) in [3] worked out at 15.8%. In test [4], the growth, % of control was 5.33%. The cell viability, % of control (lower = more cytotoxic) in test [5] was found to be 12.2%. Also, the viability (% of control) in [6] was 11.8%. Moreover, the Potency result in test [7], in test [8] and in test [10] was “inactive” each time.

Compound `CCNC(=O)CCCC=CC[C@@H]1[C@H](C=CC(O)CCc2ccccc2)[C@@H](O)C[C@@H]1O` (stereo partly drawn) yielded a parasite growth, % of DMSO control in [1] of 63.1%. The parasite growth remaining, % of DMSO control (lower = more inhibition) in test [2] came to 127%. Besides, the parasite growth, % of control (lower = inhibition) in [3] was 60.3%. For the same compound, the growth, % of control in test [4] worked out at 74.9%. In test [5], the cell viability, % of control (lower = more cytotoxic) was 108%. The viability (% of control) in [6] is 21%. The Potency entry in test [7] and in test [8] was “inactive” each time.

For the compound `N=C1SC(=Cc2ccc(-c3ccc4c(c3)C(=O)NC4=O)o2)C(=O)N1c1ccc(Br)cc1`, in test [1], the parasite growth, % of DMSO control came out at 9.09%. The parasite growth remaining, % of DMSO control (lower = more inhibition) in test [2] turned out to be 21.3%. Further, the parasite growth, % of control (lower = inhibition) in test [3] is 30.9%. Besides, the growth, % of control in test [4] was determined as 9.17%. Also, in test [5], the cell viability, % of control (lower = more cytotoxic) was 13.7%. In addition, the viability (% of control) in [6] came to 35.6%. Besides, the Potency result in [7] and in test [8] was “inactive” throughout.

Regarding `Cc1ccc(NC(=O)c2ccc(CN3CCN(C)CC3)cc2)cc1Nc1nc(-c2cccnc2)cs1`, the remaining proliferation (% of control), lower = more inhibition in test [9] turned out to be 4.39%. Besides, the parasite growth, % of DMSO control in test [1] was found to be 9.29%. Besides, in [3], the parasite growth, % of control (lower = inhibition) is 12.5%. In test [4], this compound showed a growth, % of control of 4.3%. Further, the cell viability, % of control (lower = more cytotoxic) in test [5] turned out to be 14.8%. Also, the viability (% of control) in test [6] amounted to 6.7%. Further, the Potency result in test [7] and in test [8] was “inactive” throughout.

Take `CN(C)CCOc1ccc(C(=C(CCCl)c2ccccc2)c2ccccc2)cc1`: the parasite growth, % of control (lower = inhibition) in [3] was determined as 19.5%. In addition, in test [4], the growth, % of control stood at 27%. In addition, in [5], the cell viability, % of control (lower = more cytotoxic) stood at 103%. The viability (% of control) in test [6] came to 111%. Also, the Potency result in test [7] and in [8] was “inactive” throughout. Further, the Potency in [10] was 1.66 µM (active).

As to `CC(C)CNc1ccnc(NCc2csc(-c3ccccc3)n2)n1`, the remaining proliferation (% of control), lower = more inhibition in [9] was -0.95%. Moreover, the parasite growth, % of DMSO control in [1] was 7.23%. Besides, the parasite growth remaining, % of DMSO control (lower = more inhibition) in test [2] is 31.7%. For the same compound, the parasite growth, % of control (lower = inhibition) in test [3] is 25%. The same compound registered a growth, % of control in test [4] of 10.6%. Further, the cell viability, % of control (lower = more cytotoxic) in test [5] was determined as 74.3%. In addition, the viability (% of control) in test [6] turned out to be 5.31%. For the same compound, the Potency entry in test [7] and in [8] was “inactive” in each case.

On to `Nc1[nH]nc2nnc(-c3c(-c4ccccc4)nn4ccccc34)cc12`, for which, in test [2], the parasite growth remaining, % of DMSO control (lower = more inhibition) amounted to 97%. Also, the parasite growth, % of control (lower = inhibition) in [3] stood at 46.8%. For the same compound, the growth, % of control in test [4] stood at 26%. Moreover, the cell viability, % of control (lower = more cytotoxic) in [5] was determined as 5.31%. For the same compound, the viability (% of control) in test [6] was found to be 6.85%. Also, the Potency result in [7] and in test [8] was “inactive” each time. The Potency in [10] was 5.9 µM (active).
